Results reported in the supplement of paper PMC7556523.

These molecules were tested on Sporothrix schenckii ATCC 32286 (assay: growth inhibition relative to untreated control; higher = more growth inhibition (more antifungal activity), active = 80 or more; extreme values may be limits of the assay). Conditions: 1 µM; 48 h.
Summary of the method: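 Before testing, the reference isolates were kept in brain heart infusion broth with 2% glucose at 36°C for 7 days to give yeast-form cells. These cells, at 1 x 10^5 CFU/ml, received library compounds at a final 1 μM and were held 48 h at 35°C in 5% CO2. Growth was checked by eye under an inverted light microscope and quantified spectrophotometrically in quadruplicate, and the value is percent growth inhibition versus untreated cells.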

Row | SMILES | growth inhibition
1 | CC(Oc1cccc(Cl)c1)C(=O)Nc1ccc2oc(-c3ccncc3)nc2c1 (stereo not drawn) | 4.25% (inactive)
2 | COc1cc(NC(C)CCCN)c2ncccc2c1 (stereo not drawn) | 4.25% (inactive)
3 | Cc1nnc(NCc2cccc(Cl)c2)c2ccccc12 | 8.75% (inactive)
4 | C[C@]1(COc2ccc(N3CCC(Oc4ccc(OC(F)(F)F)cc4)CC3)cc2)Cn2cc([N+](=O)[O-])nc2O1 | 4.5% (inactive)
5 | CS(=O)(=O)N1CCC(Cn2nc(Cc3cccc4ccccc34)c3c(N)ncnc32)CC1 | 22% (inactive)
6 | CC(C)(C)C(=O)N(CCCCCCN1C[C@H](O)[C@@H](O)[C@H](O)[C@H]1CO)C1CCCCCC1 | 8% (inactive)
7 | N=C(N)c1ccc(OCCCCCOc2ccc(C(=N)N)cc2)cc1 | 72% (inactive)
8 | CC(=O)NC[C@H]1CN(c2ccc(N3CCSCC3)c(F)c2)C(=O)O1 | 0% (inactive)
9 | CC[C@@H]([C@H](C)O)n1ncn(-c2ccc(N3CCN(c4ccc(OC[C@@H]5CO[C@@](Cn6cncn6)(c6ccc(F)cc6F)C5)cc4)CC3)cc2)c1=O | 88.5% (active)
10 | CC1CCCN(C(=O)C(C)Nc2cc(Cl)ccc2N2CCOCC2)C1 (stereo not drawn) | 0.5% (inactive)
11 | c1cncc(NCc2ccc(-c3cc4ccncc4cc3OC3CCNCC3)s2)c1 | 3% (inactive)
12 | N#CCN(CCCCN1CCN(c2ccc(F)cc2)CC1)C(=O)OCc1ccccc1 | 2.5% (inactive)
13 | COc1ccc(-c2cnc3ccc(NCc4ccc(S(N)(=O)=O)cc4)nn23)cn1 | 18.2% (inactive)
14 | Nc1ncnc2c1c(-c1cnc3ccccc3c1)nn2CC1CCNCC1 | 15.5% (inactive)
15 | O=C(c1cc2ccccc2o1)N1CCN(Cc2ccc3c(c2)OCO3)CC1 | 7.25% (inactive)
16 | CCOc1ccc(-c2nc(NC(=O)CS(=O)(=O)c3ccccc3)sc2C)cc1 | 0.5% (inactive)
17 | O=C(NCc1ccoc1)N1CCN(Cc2ccc3c(c2)OCO3)CC1 | 6.25% (inactive)
18 | Cc1ccc(-c2nc(CN(Cc3ccccn3)C(C)C)cs2)o1 | 1.75% (inactive)
19 | COc1ccc(CN2CCOc3ccc(C(C)(O)CN(C)C)cc3C2)cc1C (stereo not drawn) | 16% (inactive)
20 | Cc1nc(-c2cccc(NCc3ccccc3)c2)[nH]c1C | 10.2% (inactive)
21 | N=C(N)Nc1ccc(-c2ccc(-c3ccc(N=C(N)N)c(Cl)c3)o2)cc1Cl | 0% (inactive)
22 | O=C(N[C@H](Cc1ccccc1)C(=O)Nc1ccccc1N1CCOCC1)c1cccs1 | 7.25% (inactive)
23 | O=C(Cn1ccnc1[N+](=O)[O-])NCc1ccccc1 | 4% (inactive)
